The results in this text go back to PubChem BioAssay (NCI).

Among the test systems are DU-145 prostate; K-562 leukemia; MALME-3M melanoma; MDA-MB-231 breast; SF-268 CNS; SF-295 CNS; SF-539 CNS; UACC-257 melanoma; M14 melanoma.
Holding throughout (assay): NCI-60 one-dose screen, 48 h (100 = growth as untreated, 0 = no growth, -100 = all killed)
Common to all, as to settings: 10 µM

About 83,000 compounds went through this panel and 20% of them were active in at least one assay; those are over-represented in the sample as a whole.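 Note: values are percent growth. 100 is the growth of untreated cells, values between 100 and 0 indicate rising inhibition; between -100 and 0 indicates cell death.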 A number with no mark means an inactive call. Active and inactive are the calls of the source. The calls were made as follows: active = growth percent below 10; inactive = the rest.

On to `CCOC(=O)c1c(CSc2ccccc2)n(C)c2cc(CN(C)C)c(O)c(CN(C)C)c12`, for which the growth in the experiment with DU-145 prostate was 60.8%; in the experiment on K-562 leukemia it was 19.7%; in the experiment with MALME-3M melanoma, -15.3% (active); with MDA-MB-231 breast, 16%; with SF-268 CNS it was 71.3%; in the experiment with SF-295 CNS it was 46.9%. Besides, the results for the growth in the experiment on SF-539 CNS, in the experiment on UACC-257 melanoma and in the experiment on M14 melanoma were 50.5%, 54.3% and 47.6%, respectively.
As for `Cc1cc(C)nc(NS(=O)(=O)c2ccc(N/C(N)=N/c3nccc(-c4ccccc4)n3)cc2)n1`, the growth with DU-145 prostate was 88.8%; with K-562 leukemia, 49.3%; in the experiment with MALME-3M melanoma it was 63.3%; in the experiment with MDA-MB-231 breast, 59.4%; in the experiment on SF-268 CNS, 82%; in the experiment on SF-295 CNS, 52.2%. The growth is 70% with SF-539 CNS, 94% in the experiment with UACC-257 melanoma and 88.4% in the experiment on M14 melanoma.
On to `Cn1c(O)c(N=Nc2nc(-c3cc4ccccc4oc3=O)cs2)c2cc(Br)ccc21`, for which the growth in the experiment on DU-145 prostate is 101%; with K-562 leukemia, 100%; in the experiment on MALME-3M melanoma, 49.8%; with MDA-MB-231 breast, 41.4%; in the experiment on SF-268 CNS, 47.2%; in the experiment on SF-295 CNS, 14.3%. For the same compound, the growth was -6.85% (active) in the experiment on SF-539 CNS, 100% in the experiment on UACC-257 melanoma and 88.7% in the experiment on M14 melanoma.
On to `CN1C(=O)N(C)C2SC(N/N=C/C=C/c3ccccc3)=NC21` (configuration not stated), for which the growth with DU-145 prostate was 84.2%; in the experiment with K-562 leukemia it was 25.3%; with MALME-3M melanoma, 66.8%; in the experiment with MDA-MB-231 breast it was 82.4%; in the experiment with SF-268 CNS, 75.2%; in the experiment on SF-295 CNS it was 72.7%. Besides, the growth in the experiment on SF-539 CNS is 75.7%; with UACC-257 melanoma, 83.1%; with M14 melanoma, 54.7%.
`CCOP(=O)(OCC)O[C@H]1CC[C@]2(C)[C@H]3CC[C@@H]4[C@@H]([C@](C)(O)CCC=C(C)C)CC[C@@]4(C)[C@]3(C)CC[C@H]2C1(C)C`: the growth in the experiment on DU-145 prostate is 41.4%; in the experiment on K-562 leukemia it was 13%; in the experiment on MALME-3M melanoma it was 40.3%; in the experiment on MDA-MB-231 breast, 13.9%; with SF-268 CNS, 45.9%; in the experiment with SF-295 CNS it was 32.1%. Besides, the growth was 42.7% in the experiment on SF-539 CNS, 9.27% (active) with UACC-257 melanoma and 29% with M14 melanoma.
For the compound `COc1ccc2cc([C@H](C)C(=O)NCc3ccccc3)ccc2c1`, the growth was 29.4% in the experiment on DU-145 prostate; 20.1% in the experiment with K-562 leukemia; 55.2% in the experiment on MALME-3M melanoma; 38.4% in the experiment on MDA-MB-231 breast; 60.2% with SF-268 CNS; 12.8% in the experiment with SF-295 CNS. Moreover, the growth in the experiment with SF-539 CNS was 2.48% (active); in the experiment on UACC-257 melanoma it was 64.7%; with M14 melanoma it was 38.2%.
In the case of `Cc1ccc(/C=C/C(=O)c2ccc(NC(=O)CSc3nnc(-c4c[nH]c5ccccc45)n3-c3ccccc3)cc2)cc1`, the growth in the experiment with DU-145 prostate is 93%; in the experiment on K-562 leukemia it was 64.1%; in the experiment on MALME-3M melanoma it was 93.9%; in the experiment with MDA-MB-231 breast, 83.7%; in the experiment with SF-268 CNS it was 82.2%; in the experiment on SF-295 CNS, 92.4%. The growth in the experiment with SF-539 CNS is 7.12% (active); with UACC-257 melanoma it was 111%; in the experiment on M14 melanoma, 82.1%.
Consider `CN1CCc2c(sc3ncnc(N/N=C/c4cn(-c5ccccc5)nc4-c4ccc(Cl)cc4)c23)C1`, for which the growth was 31.4% in the experiment with DU-145 prostate; 9.51% (active) in the experiment on K-562 leukemia; 17.8% in the experiment on MALME-3M melanoma; 4.63% (active) in the experiment on MDA-MB-231 breast; 30.7% in the experiment with SF-268 CNS; 21.6% in the experiment with SF-295 CNS. In addition, the growth in the experiment on SF-539 CNS was 7.13% (active); in the experiment with UACC-257 melanoma it was 8.67% (active); in the experiment on M14 melanoma, 16.6%.
For `COc1cc(/C=C/C(=O)c2ccc(S(=O)(=O)NCCNc3nc(Nc4ccc(F)cc4)nc(N(C)C)n3)cc2)cc(OC)c1OC`, the growth was 5.6% (active) in the experiment on DU-145 prostate; 4.79% (active) with K-562 leukemia; 53.7% in the experiment with MALME-3M melanoma; -44.8% (active) in the experiment with MDA-MB-231 breast; 11.1% in the experiment with SF-268 CNS; 13.5% in the experiment with SF-295 CNS. Besides, the growth in the experiment with SF-539 CNS is -94.9% (active); in the experiment with UACC-257 melanoma, 71.6%; in the experiment with M14 melanoma, 5.45% (active).
`Clc1ccc2c(N/N=C/c3c[nH]c4ccc(Br)cc34)ccnc2c1`: the growth was -79.3% (active) in the experiment on DU-145 prostate; -25.5% (active) in the experiment with K-562 leukemia; -83% (active) in the experiment with MALME-3M melanoma; -90.4% (active) in the experiment on MDA-MB-231 breast; -35.7% (active) in the experiment on SF-268 CNS; -99.4% (active) in the experiment with SF-295 CNS. Further, the growth was -87.6% (active) in the experiment on SF-539 CNS, -83.8% (active) in the experiment on UACC-257 melanoma and -46.3% (active) in the experiment with M14 melanoma.
Consider `CCOc1ccc(Nc2nc3ccccc3nc2Nc2ccc(OCC)cc2)cc1`, for which the growth in the experiment on DU-145 prostate was 45.1%; with K-562 leukemia it was 30.2%; in the experiment on MALME-3M melanoma, 83.7%; in the experiment on MDA-MB-231 breast it was 67.7%; with SF-268 CNS, 40%; in the experiment on SF-295 CNS it was 43.3%. Further, the growth in the experiment on SF-539 CNS is 80.8%; in the experiment with UACC-257 melanoma, 75%; with M14 melanoma, 37.6%.
As for `O=C(Cn1nc(-c2ccccc2)ccc1=O)NN1C(=O)c2ccccc2C1=O`, the growth in the experiment on DU-145 prostate was 105%; in the experiment with K-562 leukemia it was 99.8%; in the experiment on MALME-3M melanoma it was 90.1%; in the experiment on MDA-MB-231 breast, 100%; in the experiment with SF-268 CNS it was 97.9%; in the experiment with SF-295 CNS, 96.5%. Also, the growth was 91.2% in the experiment on SF-539 CNS, 113% in the experiment with UACC-257 melanoma and 107% with M14 melanoma.
Take `CC1CC(c2ccc(N(C)C)cc2)=NN1c1nc(O)c(C2=c3cc(Br)ccc3=NC2=O)s1` (configuration not stated): the growth in the experiment with DU-145 prostate is 93.7%; in the experiment on K-562 leukemia it was 61.9%; in the experiment with MALME-3M melanoma, 99.4%; in the experiment with MDA-MB-231 breast it was 99.8%; with SF-268 CNS, 91.7%; in the experiment on SF-295 CNS, 68.9%. Also, the growth is 92.3% with SF-539 CNS, 91.2% in the experiment with UACC-257 melanoma and 84.8% in the experiment with M14 melanoma.
